Laboratory results as given in PubChem BioAssay (NCI).
About 79,000 compounds went through this panel and 15% of them were active in at least one assay; those are over-represented in the sample as a whole. Calls of active or inactive are those of the source. No stated cut-off is given here; in the data, active means growth inhibition above about 70%; inactive means the rest.

Key:
[1] = NCI Yeast Anticancer Drug Screen. Data for the rad50 strain (AID 155);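 further: 0% = growth of vehicle-only cultures of the same strain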; details: S. cerevisiae rad50 strain growth inhibition, active compounds read high
Method in brief: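 Readout: growth inhibition relative to vehicle-treated cultures. Compound exposure was carried out in a genetically defined yeast strain deficient in DNA damage repair.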

[2] = NCI Yeast Anticancer Drug Screen. Data for the mec2-1 strain (AID 157); details: S. cerevisiae mec2-1 strain, active compounds read high
Method in brief: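 Yeast mec2-1 mutant treated with compound. Readout: growth inhibition vs vehicle controls.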

[3] = NCI Yeast Anticancer Drug Screen. Data for the sgs1 mgt1 strain (AID 161);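 further: 0% = growth of cultures given vehicle only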; details: S. cerevisiae sgs1 mgt1 strain, active compounds read high
Method in brief: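 Genetically altered yeast, compound exposure, growth inhibition relative to vehicle.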

[4] = NCI Yeast Anticancer Drug Screen. Data for the cln2 rad14 strain (AID 165);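 further: 0% = growth equal to vehicle treated cultures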; details: S. cerevisiae cln2 rad14 strain, active compounds read high
Method in brief: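 cln2 rad14 yeast strain; compound exposure; growth inhibition read vs vehicle controls.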

[5] = NCI Yeast Anticancer Drug Screen. Data for the bub3 strain (AID 167); details: S. cerevisiae bub3 mutant strain, active compounds read high
Method in brief: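 Readout: yeast growth inhibition, expressed relative to vehicle-only wells. The test organism is a mutant strain from a panel with lesions in DNA repair or checkpoint genes.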

[6] = NCI Yeast Anticancer Drug Screen. Data for the mlh1 rad18 strain (AID 175); details: S. cerevisiae mlh1 rad18 strain growth inhibition, active compounds read high
Method in brief: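 Yeast w/ defined DNA-repair lesions; compound exposure; growth vs vehicle controls → % inhibition.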

[7] = at 5.0 µM (retest, dose inferred, filed as 0.5)
[8] = at 50.0 µM (retest, dose inferred, filed as 5.0)

Measured: growth inhibition

Nc1ccc([As]=[As]c2ccc(N)cc2)cc1 (configuration not stated)
active: [1]; [8] 71% | [1]; at 50.0 µM 73.7% | [2]; [8] 91% | [2]; at 50.0 µM 96.6% | [4]; at 50.0 µM 91.2% | [5]; [8] 91% | [5]; at 50.0 µM 97.2% | [6]; [8] 86% | [6]; at 50.0 µM 90.8%
inactive: [1]; [7] -14% | [2]; [7] 2% | [3]; [7] -16% | [3]; [8] 68% | [3]; at 50.0 µM 50.2% | [4]; [7] 2% | [4]; [8] 67% | [5]; [7] 3% | [6]; [7] -1%

CC(=O)[CH-]C(C)=O.CC(=O)[CH-]C(C)=O.[O-]c1ccccc1.[O-]c1ccccc1.[Ti+4]
inactive: [1]; [7] 25% | [1]; [8] 25% | [1]; at 50.0 µM 40.3% | [2]; [7] 20% | [2]; [8] 20% | [2]; at 50.0 µM 0.3% | [3]; [7] 19% | [3]; [8] 19% | [3]; at 50.0 µM 11.4% | [4]; [7] 21% | [4]; [8] 21% | [4]; at 50.0 µM 15.2% | [5]; [7] 6% | [5]; [8] 6% | [5]; at 50.0 µM 7.05% | [6]; [7] -9% | [6]; [8] -9% | [6]; at 50.0 µM 16.9%

CC(=O)[O-].CC(=O)[O-].O=C(N/N=C/c1cc(Cl)cc(Cl)c1[OH2+])c1ccncc1.[Zn+2]
active: [6]; at 50.0 µM 70%
inactive: [1]; [7] 4% | [1]; [8] 9% | [1]; at 50.0 µM 31% | [2]; [7] -1% | [2]; [8] 11% | [2]; at 50.0 µM 48.4% | [3]; [7] 7% | [3]; [8] 30% | [3]; at 50.0 µM 60.8% | [4]; [7] 0% | [4]; [8] -4% | [4]; at 50.0 µM 38% | [5]; [7] 1% | [5]; [8] 10% | [5]; at 50.0 µM 32.6% | [6]; [7] 2% | [6]; [8] 11%

CC(=O)OC1=CC2=CC[C@H]3[C@@H]4CCC(=O)[C@@]4(C)CC(=O)[C@]3(S)[C@@]2(C)CC1
inactive: [1]; [7] 14% | [1]; [8] 18% | [2]; [7] 3% | [2]; [8] 8% | [2]; at 50.0 µM 25.5% | [3]; [7] 8% | [3]; [8] -20% | [3]; at 50.0 µM -4.4% | [4]; [7] -16% | [4]; [8] -70% | [4]; at 50.0 µM -15.7% | [5]; [7] -8% | [5]; [8] -3% | [5]; at 50.0 µM 60.6% | [6]; [7] -13% | [6]; [8] 11% | [6]; at 50.0 µM 54.1%
active: [1]; at 50.0 µM 77.5%

CC(=O)[O][Sn]([c]1ccccc1)([c]1ccccc1)[c]1ccccc1
active: [1]; [7] 97% | [1]; [8] 99% | [1]; at 50.0 µM 91.1% | [2]; [7] 99% | [2]; [8] 99% | [2]; at 50.0 µM 93.4% | [3]; [7] 98% | [3]; [8] 98% | [3]; at 50.0 µM 93.6% | [4]; [7] 90% | [4]; [8] 98% | [4]; at 50.0 µM 92.8% | [5]; [7] 98% | [5]; [8] 96% | [5]; at 50.0 µM 92.1% | [6]; [7] 100% | [6]; [8] 99% | [6]; at 50.0 µM 91.4%

CC(=O)[O][Hg][c]1ccc(N)[c]([Hg][O]C(C)=O)c1
active: [1]; [7] 99% | [1]; [8] 98% | [1]; at 50.0 µM 99.5% | [2]; [7] 99% | [2]; [8] 99% | [2]; at 50.0 µM 99.5% | [3]; [7] 99% | [3]; [8] 99% | [3]; at 50.0 µM 99.5% | [4]; [7] 99% | [4]; [8] 98% | [4]; at 50.0 µM 98.7% | [5]; [7] 99% | [5]; [8] 99% | [5]; at 50.0 µM 99.2% | [6]; [7] 99% | [6]; [8] 99% | [6]; at 50.0 µM 99.1%

CN(C=O)C(=S)[S][Sb]([S]C(=S)N(C)C=O)[S]c1nc2ccc(N=Nc3ccc(NS(=O)(=O)c4ccc(NC(=O)C(N5CC5)(N5CC5)N5CC5)cc4)cc3)cc2s1
active: [1]; at 50.0 µM 99.2% | [2]; at 50.0 µM 99.3% | [3]; at 50.0 µM 99.5% | [4]; at 50.0 µM 98.7% | [5]; at 50.0 µM 99.2% | [6]; at 50.0 µM 99.2%
inactive: [1]; [7] 4% | [1]; [8] 6% | [2]; [7] 0% | [2]; [8] -5% | [3]; [7] -1% | [3]; [8] 20% | [4]; [7] 4% | [4]; [8] 3% | [5]; [7] 2% | [5]; [8] 8% | [6]; [7] 0% | [6]; [8] 4%

O=C(CCl)Nc1ccc(Cl)cc1
inactive: [1]; [7] 3% | [1]; [8] 44% | [1]; at 50.0 µM 54.6% | [2]; [7] 1% | [2]; [8] 29% | [2]; at 50.0 µM 59.5% | [3]; [7] -2% | [3]; [8] 44% | [3]; at 50.0 µM 67.3% | [4]; [7] -2% | [4]; [8] 16% | [4]; at 50.0 µM 40.9% | [5]; [7] 1% | [5]; [8] 40% | [5]; at 50.0 µM 51.9% | [6]; [7] 1% | [6]; [8] 45% | [6]; at 50.0 µM 61.2%

Cc1ccc(S(=O)(=O)/N=[Se](\C)c2ccccc2)cc1 (configuration not stated)
inactive: [1]; [7] 16% | [2]; [7] 11% | [2]; at 50.0 µM 68.5% | [3]; [7] 18% | [4]; [7] -1% | [4]; [8] 56% | [4]; at 50.0 µM 60.9% | [5]; [7] 2% | [6]; [7] 13%
active: [1]; [8] 94% | [1]; at 50.0 µM 93.7% | [2]; [8] 95% | [3]; [8] 83% | [3]; at 50.0 µM 90.7% | [5]; [8] 83% | [5]; at 50.0 µM 80% | [6]; [8] 91% | [6]; at 50.0 µM 87.4%
